Experimental data from ChEMBL document CHEMBL3988442, “University of Dundee, Small-Polar-MMV Screening Library” (2021).
Out of some 48,000 compounds screened, about 13,000 (27%) showed an effect of 50% or more. The list shows a part of the results.

Test system: Wolbachia pipientis
Assay: Anti-Wolbachia Cell-Based Screen
Format: functional
Set-up: scale not given: in the data most compounds retested in dose-response had high values
Conditions: 5 µM

SMILES | Percent Effect [%]
O=C(O)C1(Cc2ccccc2Cl)CCN(c2ncccc2F)CC1 | -2.228
Cc1nn(C)c(C)c1CC(=O)N1CCC(Nc2cccnn2)CC1 | -9.502
CCn1ccnc1CN(C)c1cc(OC)ncn1 | 2.5
CCn1c(CC2CCN(C(=O)C3CNCCO3)CC2)nn(C)c1=O (centres undefined) | -6.283
COc1ccc2c(c1)CCCC2CC(=O)NCC(=O)O (centres undefined) | -14.49
CC(C)c1nc(CN2CCN(CC3CCCO3)CC2)cs1 (centres undefined) | 2.342
CS(=O)(=O)N[C@@H]1CCN(Cc2cccnc2)[C@H]1Cc1cccnc1 | 0.03565
Cn1cccc1C(=O)N1CCc2ccc(=O)n(C)c2CC1 | 85.33
CC(Cn1cccn1)NC(=O)NCCc1ccc(Cl)s1 (centres undefined) | 2.539
CCNc1nc(-c2cccnc2)c(-c2ccnc(NS(C)(=O)=O)n2)s1 | 73.47
COc1cccc(Oc2nc(C)c(C(=O)O)s2)c1OC | 116.8
CO[C@H]1CCN(Cc2ccoc2)C[C@@H]1Cc1ccccc1.O=C(O)C(F)(F)F | 68.19
O=C(NC1CCN(Cc2ccc(F)cc2)CC1)c1ccc2c(c1)CCC2 | -15.84
CC(C)c1nc(O)c2nnn(C[C@@H]3CCCN(Cc4cccs4)C3)c2n1 | 127
CC(=O)N1CCC2(CCN(Cc3cccc(F)c3)CC2)CC1.O=C(O)C(F)(F)F | 4.828
CCNC(=O)[C@@H]1C[C@H](N)CN1C(=O)CCc1ccc(C)c(C)c1 | -20.38
COCC1c2c(cnn2CC2CC2)CCN1Cc1ccsc1.O=C(O)C(F)(F)F.O=C(O)C(F)(F)F (centres undefined) | 107.6
CSc1nccc(N2CCC(=O)N(CC3CC3)C(C(C)C)C2)n1 (centres undefined) | 8.272
CC1(C(=O)N2CCOCC2)CN(Cc2cccnc2)CCO1 (centres undefined) | 65.44
CC(=O)N1CCN(C(C)C)CC(COc2ccccc2)C1 (centres undefined) | 109.4
Cc1ccc(N2CCC(NC(C)c3ccc(C)o3)CC2)nc1 (centres undefined) | 5.031
Cc1ccc(C(=O)N2CCC3(CCN(c4ccsc4)C3=O)C2)cn1.O=C(O)C(F)(F)F (centres undefined) | 44.84

SMILES | Percent Effect [%]
CNCc1n[nH]c(=O)n1CC1CCCCC1 | 9.971
COC1COC2(CCN(C(=O)c3cnc(C)cn3)CC2)C1 (centres undefined) | 14.55
CN(Cc1ccsc1)C(=O)Nc1ccc(S(C)(=O)=O)nc1 | -1.265
COCCCN(Cc1ccncc1)c1cc(C)ncn1 | 0.1133
Cc1ccc(C(=O)NCCn2nc(-n3cncn3)ccc2=O)c(C)c1 | 115.4
CCOCC(O)CNc1cncc(Br)c1 (centres undefined) | -4.889
CN(C)C(=O)C1CN(Cc2ccccc2)CCN(S(C)(=O)=O)C1 (centres undefined) | 1.114
Clc1cccc(C(NCc2ncc[nH]2)c2ccccn2)c1 (centres undefined) | 3.902
CC(C)NC(=O)c1nc2c(s1)CCCN2c1ccccc1 | 7.229
COC(=O)[C@@H]1Cc2[nH]cnc2CN1Cc1cc2ccccc2o1 | 9.178
Cc1cccc(CN2C[C@@H]3COC[C@]3(CNC(=O)C3CCC3)C2)c1.O=C(O)C(F)(F)F | 92.72
O=C(NCC1(CO)CC1)c1ccccc1Cl | 3.943
CN(c1nccc(-c2cnc3sc(Cl)cn3c2=O)n1)C1CCCCC1 | 110
CCCc1cc(N(CCOC)CC(F)F)n2ncnc2n1 | -3.752
Cc1ccc(CN2CC[C@H]3C[C@@H](c4nc(C5CC5)cs4)O[C@@H]3C2)o1 | -2.385
CC(C)NC(=O)c1cc(-c2ccc(S(C)(=O)=O)cc2)nc2c1cnn2C | 95.41
CC(C)N(C)C(=O)c1coc(CN2CCN(c3ccccc3F)CC2)n1 | -13.9
Cc1csc(S(=O)(=O)N2CCN(C)C3(CCC(=O)N(C)CC3)C2)c1 (centres undefined) | -20.06
Cc1n[nH]cc1CNC(=O)[C@H]1CCCCN1C(=O)OC(C)(C)C | -12.93
Cc1ccnc(NCCNC(=O)Cc2c(C)[nH]c3c(C)ccc(C)c23)c1 | -11.21
CC(C)n1cnnc1CN1CCC2(CCCN(C3CCCCC3)C2=O)C1 (centres undefined) | 113.2
O=C(O)C(F)(F)F.O=S(=O)(C1CC1)N1CCc2ncnc(-c3ccncc3)c2CC1 | -12.42

SMILES | Percent Effect [%]
O=C(Nc1ccc2c(c1)OC1(CCCC1)O2)c1ccc(=O)[nH]n1 | -12.04
Cc1cc(Cl)ccc1-n1ncc(C(=O)N(C)CCc2ccccn2)c1N | 185.4
CCCC(=O)N1CCC2(CC1)COC2 | -43.8
O=C(Nc1ccccc1)C1=NOC2(CCCN(C(=O)C3CCCC3)C2)C1 (centres undefined) | 104.4
COCCN1CC[C@@H](O)[C@@H]1Cc1ccccc1.O=C(O)C(F)(F)F | 8.923
NC(=O)c1csc(N2C[C@@H](CN3CCCCC3)[C@@H](CO)C2)n1 | 104.1
CCN1CC2(CNCCN(C(=O)Nc3ccccc3)C2)CC1=O.O=C(O)C(F)(F)F (centres undefined) | -17.66
O=C(c1ccncc1)N1C[C@@H]2CC[C@H](C1)N(C(=O)C1CCCC1)C2 | 23.43
CN(C)C[C@@H]1CN(C(=O)c2cc(F)ccc2F)C[C@@H]1CO | -6.942
O=C(O)c1c(-c2ccncc2)ncc2c1CCN(Cc1ccco1)C2 | 103.7
Cc1nc(CN2C(=O)C[C@@H]3[C@@H]2CCN3C(=O)C2CCOCC2)cs1 | 6.269
Cc1ccc(CNCc2nnc3n2CCCC3C(F)(F)F)s1 (centres undefined) | -0.9896
Cc1nc(CN(C)C2CCN(Cc3cccc4cccnc34)C2)no1 (centres undefined) | 89.88
CCc1nccn1C1CCCN(C(=O)Cc2ccc(OC)c(F)c2)C1 (centres undefined) | -2.667
CCN(C(=O)C(C)C)C(c1cccnc1)c1ccc2c(c1)CCO2 (centres undefined) | 4.729
CCOCc1ccc(NC(=O)NC2CCCn3nc(CC)nc32)cc1 (centres undefined) | -7.286
COCC(=O)N1CCC2(CCC2NC(=O)c2ccn(C)c2)CC1 (centres undefined) | -13.3
Cc1cccc(C(C(=O)NCCCc2ccncc2)N(C)C)c1 (centres undefined) | -9.46
c1ccc2oc(CN3CCOC(Cn4cccn4)C3)nc2c1 (centres undefined) | 90.04
CCS(=O)(=O)NCCCNc1ncnc2cc(F)c(F)cc12 | -7.857
COCCNC(=O)Nc1cccc(COCCOC(C)C)c1 | -33.02
Cn1c(C(=O)NC(Cc2ccsc2)c2cccnc2)cc(=O)n(C)c1=O (centres undefined) | 166.4

SMILES | Percent Effect [%]
COc1ncnc(N(C)C)c1NC(=O)Cc1cc(F)ccc1F | -32.31
COc1ccc(C(=O)N(C)Cc2ncc(C)c(OC)c2C)c(OC)c1 | 77.44
O=C(O)C1c2nc[nH]c2CCN1Cc1ccc(-c2ccccc2)s1 (centres undefined) | -13.4
CN1C(=O)C(c2ccccc2)CC12CCN(CCN1CCCC1=O)CC2 (centres undefined) | -2.19
Cc1ccc(F)cc1NC(=O)C1CCCN1C(=O)C(C)C (centres undefined) | -3.665
CN(CCC(=O)N1CCCC(Cc2cccnc2)C1)Cc1cccnc1 (centres undefined) | 128.2
Cc1c(Cl)cccc1OCC(=O)NC1(C#N)CCSC1 (centres undefined) | -5.269
CNC(=O)c1ccc(C2CN(C(=O)c3c[nH]nc3C)CCO2)nc1 (centres undefined) | 101.4
CC(C)(C)N1CC(C(=O)N2CCN(CCn3cccc3)CC2)CC1=O (centres undefined) | -2.783
c1cncc(-c2nc3c(c(NCC4(c5ccncc5)CC4)n2)CCC3)c1 | -14.36
COCCN1C(=O)[C@H]2CC[C@@H]1CN(Cc1nnc(-c3ccccc3)o1)C2 | 112.1
CCc1ccc(CN(C)C(=O)c2ccc(CSc3nnc[nH]3)o2)nc1 | -27.23
Cc1cc(-c2nn(C)c(Cl)c2CN2CCCCC(N)C2)no1 (centres undefined) | -8.809
COCC(=O)NC[C@H]1CC[C@H](c2ccnc3ncnn32)CC1 | 112
Cc1noc(-c2cccnc2N2CCOC(C)(c3cnn(C)c3)C2)n1 (centres undefined) | -3.53
Cc1occc1C(=O)N1Cc2nccn2CC(CN2CCOCC2)C1.O=C(O)C(F)(F)F (centres undefined) | -15.88
Cn1cc(CNc2cnn(CCO)c2)c(-c2ccncc2)n1 | -19.35
O=C(c1ccc2occc2c1)N1CCC(C(=O)O)(n2cccn2)CC1 | 17.51
CN(C)S(=O)(=O)N1CCC2(CCCN(Cc3ccc(F)cc3)C2=O)C1 (centres undefined) | -3.561
CNc1cc(C)nc(N2CCC3(CC2)[C@H](O)C[C@@H]3O)n1 | -5.411
O=C(c1cscn1)N1C[C@H]2CCC[C@@]2(COCc2ccccn2)C1 | 128
O=C(NCCCn1cncn1)NCC(c1ccco1)N1CCCCC1 (centres undefined) | 9.107

SMILES | Percent Effect [%]
Cc1ccc(NC2CCN(C(=O)Cc3csc(C)n3)CC2)nn1 | 1.97
Cc1ccc(C(CNCc2c[nH]nc2C)N(C)C)cc1.Cl (centres undefined) | -30.61
CC(C)c1ncc(CN2CCCC2c2[nH]ncc2C(=O)N(C)C)cn1 (centres undefined) | 138.1
COCC(C)NCc1nc(-c2ccc(C)cc2)c(-c2ccccn2)[nH]1 (centres undefined) | 22.14
CC(NC(=O)c1sccc1C1CC1)c1ccc2c(c1)CC(=O)N2 (centres undefined) | -4.532
Cc1cnn(CC2CCCN2Cc2ncc(-c3ccccc3)o2)c1 (centres undefined) | -2.575
CC(C)c1nc2n(n1)CC(NCc1nc(-c3ccsc3)no1)CC2 (centres undefined) | -1.114
CC(C)NC(=O)NCc1nnc2n1C(C(=O)N(C)C)CC2 (centres undefined) | 107
Cc1ccc(CNC(=O)C2CCN(C(=O)C(C)C)CC2)n1C | -14.75
CC(C)c1nnc(CN(C)C(c2ccc(F)cc2)c2cccnc2)o1 (centres undefined) | 1.551
O=C(Cc1ccc2c(c1)CCC2)N1CCCC1Cn1cccn1 (centres undefined) | 137.3
Cc1noc([C@@H]2CCCN2C(=O)C2CCN(C(=O)C3CCC3)CC2)n1 | -13.41
c1ccc(-c2nccc(CNCC3CCCN3c3cccnn3)n2)cc1 (centres undefined) | 1.65
CC(=O)NC1CCCN(C(=O)c2ccc(Br)cc2O)C1 (centres undefined) | -3.443
Cc1nc2ccccc2nc1CN1CCCCC1Cn1cncn1 (centres undefined) | -2.917
O=C(CN1CCS(=O)(=O)CC1)NC1CCCCc2ccccc21 (centres undefined) | -11.03
O=C(O)C(F)(F)F.O=C(O)[C@]12CCCN(Cc3ccsc3)C[C@H]1CN(c1ncccn1)C2 | 0.06928
COCc1ccc(C(=O)N2CC[C@H](O)[C@@H](n3ccnc3)CC2)cc1 | 113.2
Cl.Nc1nc(Nc2ccccc2)cc(N2CCNCC2)n1 | 122.8
COc1ccc(OCc2nccc(-c3cc(C(=O)O)ccn3)n2)cc1 | -32.77
Cc1ccc(S(=O)(=O)N2CSCC2C(=O)N(C)C2CC2)cc1Cl (centres undefined) | 4.535
